Test results taken from publication PMC6925144, “A prospective compound screening contest identified broader inhibitors for Sirtuin 1” (Scientific Reports, 2019).
Over roughly 3,200 compounds, “TSA(with NAD+) / Primary screening (TSA) / delta Tm (K)” has its median near -0.04; the highest 2% begin near 0.37. Shown is part of a subset that was picked to be rich in the highest values.

These compounds were tested against NAD-dependent deacetylase Sirtuin 1 (human, UniProt Q96EB6) (assay: primary screen, delta tm). Details: 10 µM.
Design: single well (n = 1, as 'the same TSA')
Experimental: A total of 3,192 compounds extracted from the proposed lists were first screened by thermal shift assay (TSA), which determined a melting temperature shift (ΔTm) of Sirtuin 1 upon the addition of a test compound at a concentration of 10 µM (n = 1) with primary hit criteria of ΔTm > 0.45 K or ΔTm < −1.5 K. Primary hits (48 compounds) were retested in the same assay at three concentrations (5, 10, 20 µM, n = 4) for hit confirmation and for dose-dependency check. Secondary hits (41 compounds) were checked their selectivity for Sirtuin 1 based on counterscreening on unrelated protein targets (bovine carbonic anhydrase (CA) and recombinant SH2 domain of hABL1 kinase (ABL1)) at three different concentrations (5, 10, 20 µM, n = 4), which yielded 38 hit compounds, hereafter referred to as TSA hits. The TSA screening above was conducted in the absence of NAD+. As noted, the structure of Sirtuin 1 is different in the presence of NAD+ and substrate. The chemical profile of TSA hits found from the different conditions could be different. […] As a result, 39 TSA hits were found.

NAD-dependent deacetylase Sirtuin 1, sequence (Q96EB6 2-747 limits assumed): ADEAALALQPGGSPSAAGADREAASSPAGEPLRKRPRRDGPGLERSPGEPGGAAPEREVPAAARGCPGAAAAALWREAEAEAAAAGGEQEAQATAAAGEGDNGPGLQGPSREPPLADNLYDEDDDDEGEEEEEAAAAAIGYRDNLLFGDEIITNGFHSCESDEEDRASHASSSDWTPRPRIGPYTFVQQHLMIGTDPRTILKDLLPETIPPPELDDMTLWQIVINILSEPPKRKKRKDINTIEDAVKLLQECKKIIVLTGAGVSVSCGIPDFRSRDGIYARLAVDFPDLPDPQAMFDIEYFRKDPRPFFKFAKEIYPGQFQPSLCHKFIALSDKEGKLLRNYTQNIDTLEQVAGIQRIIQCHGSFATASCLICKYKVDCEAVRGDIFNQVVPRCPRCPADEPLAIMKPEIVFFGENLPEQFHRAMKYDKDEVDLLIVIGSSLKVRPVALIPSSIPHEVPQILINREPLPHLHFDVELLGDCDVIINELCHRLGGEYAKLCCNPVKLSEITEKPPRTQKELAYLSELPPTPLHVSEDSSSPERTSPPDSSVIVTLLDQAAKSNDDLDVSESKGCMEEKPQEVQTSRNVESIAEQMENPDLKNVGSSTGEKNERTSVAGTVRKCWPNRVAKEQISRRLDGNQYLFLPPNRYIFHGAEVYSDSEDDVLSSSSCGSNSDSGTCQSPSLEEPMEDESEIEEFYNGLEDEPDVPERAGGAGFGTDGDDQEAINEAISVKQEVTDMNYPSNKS

Row | SMILES | TSA(with NAD+) / Primary screening (TSA) / delta Tm (K)
1 | NC(=O)C1CCN(c2ncnc3sc4c(c23)CCC4)CC1 | -0.04
2 | CCC(=O)Nc1cccc(C(=O)NNC(=O)c2nc(-c3ccccc3)n(-c3ccccc3)n2)c1 | -0.06
3 | c1ccc(CN2CCCCCC2)c(CNc2ccc3nnnn3n2)c1 | -0.04
4 | CN(c1ccccc1)S(=O)(=O)c1cccc(C(=O)NCCc2c[nH]c3ccccc23)c1 | 0.17
5 | Cc1ccc(-c2nnc(SCC(=O)NC(=O)NC(C)C)n2N)cc1 | -0.04
6 | CC1COCCN1c1ncnc2ccsc12 (stereo not shown) | 0.03
7 | COc1ccc(C(=O)NC2CCCC2(C)CO)cc1-c1ccccn1 (stereo not shown) | -0.23
8 | COc1cc(/C=N/NC(=O)c2cc3c(s2)CCCC3)ccc1OS(=O)(=O)c1cc(C)ccc1C | 0.09
9 | Cc1ccc([N+](=O)[O-])cc1S(=O)(=O)Nc1ccc(C(=O)OC(C)C(=O)NC23CC4CC(CC(C4)C2)C3)cc1 (stereo not shown) | 0.76
10 | O=C(O)CCCc1ccc2c(c1)-c1ccccc1C2 | 0.06
11 | O=C(O)c1ccc2[nH]c(S)nc2c1 | -0.13
12 | COc1ccc(N(C)S(=O)(=O)c2cccc(C(=O)Nc3cccc(Br)c3)c2)cc1 | 0.32
13 | COc1ccc(C(=O)OC(C)C(=O)Nc2ccc(C(N)=O)cc2)c(OC)c1 (stereo not shown) | -0.01
14 | O=C(CCc1c[nH]c2ccccc12)Nc1ccc2nc[nH]c(=O)c2c1 | 0.27
15 | COc1ccc(N(C)S(=O)(=O)c2cccc(C(=O)Nc3ccc(Br)cc3F)c2)cc1 | 0.36
16 | CC(OC(=O)c1cccc(S(=O)(=O)NCc2ccccc2)c1)C(=O)NC12CC3CC(CC(C3)C1)C2 (stereo not shown) | 0.16
17 | NC(=O)C1CCN(c2ncnc3sc4c(c23)CCCCC4)CC1 | 0.26
18 | Cc1sc2ncnc(N3CCC(C(=O)N4CCC(C(N)=O)CC4)CC3)c2c1C | -0.03
19 | O=C(Nc1cccc(S(=O)(=O)N2CCOCC2)c1)c1cccc(S(=O)(=O)N2CCc3ccccc32)c1 | 0.41
20 | O=C(CN1CCN(Cc2cscn2)CC1)NC(c1ccccc1)C1CC1 (stereo not shown) | 0.03
21 | CN(c1ccccc1)S(=O)(=O)c1cccc(NC(=O)c2cc(Cl)nc3ccccc23)c1 | 0.16
22 | Cc1sc2ncnc(N3CCC(C(N)=O)CC3)c2c1C | 0.06

Row | SMILES | TSA(with NAD+) / Primary screening (TSA) / delta Tm (K)
23 | O=C(Nc1ccccc1Cc1ccccc1)c1ccc(CN2C(=O)CNC2=O)cc1 | 0.05
24 | CC(NC(=O)COC(=O)c1cccc(S(=O)(=O)NCc2ccccc2)c1)C12CC3CC(CC(C3)C1)C2 (stereo not shown) | 0.05
25 | NC(=O)NCCCCC(=O)Nc1cccc(C(F)(F)F)c1 | 0.08
26 | O=C1COc2cc(C(=O)Nc3ccc4c(c3)-c3ccccc3C4)ccc2N1 | 0.11
27 | O=C(Nc1cccc(S(=O)(=O)N2CCOCC2)c1)c1cn(-c2ccccc2)nc1-c1ccc(Cl)cc1 | 0.63
28 | CC1(C)NC(=O)N(CC(=O)Nc2sc3c(c2-c2nc4ccccc4[nH]2)CCCC3)C1=O | 0.37
29 | COc1ccccc1NS(=O)(=O)c1cccc(NC(=O)c2oc3ccccc3c2CSC)c1 | -0.08
30 | CCn1cc(C2CCN(C(=O)Cc3cnc4ccccc4c3)CC2)cn1 | 0.68
31 | NC(=O)c1ccc(NC(=O)COC(=O)c2cc3c(s2)CCCCC3)cc1 | -0.13
32 | N#C/C(=C\c1[nH]c2ccccc2c1Cl)C(N)=O | -0.09
33 | Cc1nn2cccnc2c1C(=O)NCc1ccc(-c2nnn[nH]2)cc1 | -0.06
34 | COc1cc(-c2nc(-c3ccccc3)c(-c3ccccc3)[nH]2)ccc1OS(=O)(=O)c1ccc(C)cc1 | 0.05
35 | NC(=O)C1CCCN(c2ncnc3sc4c(c23)CCCC4)C1 (stereo not shown) | -0.15
36 | Cc1sc2nc(CSc3ccccc3)nc(N3CCCC(C(N)=O)C3)c2c1C (stereo not shown) | -0.18
37 | O=C(O)c1nc(Nc2ccc(Cl)cc2)c2ccccc2n1 | -0.11
38 | CC(O)CCCN (stereo not shown) | -0.11
39 | Cc1ncc(CN2CCC(Nc3ccc4nnnn4n3)C(C)C2)s1 (stereo not shown) | 0.09
40 | O=C(NCC1CCCO1)Nc1ccc(NC(=O)c2ccccn2)cc1 (stereo not shown) | 0.06
41 | Cc1ccc(N(C)S(=O)(=O)c2cccc(C(=O)Nc3ccc(Br)c(C)c3)c2)cc1 | 0.73
42 | Cc1ccc(NC(=O)c2cccc(S(=O)(=O)N(C)c3ccc(C)cc3)c2)cc1 | 0.29
43 | O=C(Nc1cnc2ccccc2c1)C(=O)N1CCC(Oc2ccccc2)CC1 | 0.06
44 | Cc1nc(-c2ccccn2)[nH]c(=O)c1CC(=O)NCCc1cccc2cccnc12 | 0.28

Row | SMILES | TSA(with NAD+) / Primary screening (TSA) / delta Tm (K)
45 | O=C1NC(=S)NC(=O)C1=Cc1cn(-c2ccccc2)nc1-c1cc2ccccc2oc1=O | -0.05
46 | COc1ccc(NC(=O)c2ccc(NC(=O)COC(=O)C34CC5CC(CC(Br)(C5)C3)C4)cc2)cc1 | 0.73
47 | COC1CCCC1NC(=O)Cc1sc(S)nc1C (stereo not shown) | -0.26
48 | COc1ccccc1NC(=O)c1ccc(NC(=O)COC(=O)C23CC4CC(CC(C4)C2)C3)cc1 | 0.39
49 | c1ccc(-c2[nH]c3ccccc3c2-c2ccccc2)cc1 | 0.39
50 | COc1ccc(N(C)S(=O)(=O)c2cccc(C(=O)Nc3ccc(C)cc3)c2)cc1 | 0.11
51 | NC(=O)c1cccc(NC(=O)c2cc3c(s2)-c2ccccc2CC3)c1 | 0.88
52 | CCc1cc2c(N3CCN(Cc4ccc5c(c4)OCO5)CC3)nc(C)nc2s1 | -0.04
53 | CCOc1cc(/C=N/NC(=O)c2cc3c(s2)CCCC3)ccc1OCC(=O)Nc1cccc(C(F)(F)F)c1 | 1.05
54 | CC1CCCN(CCCNC(=O)CCc2cc3ccccc3[nH]c2=O)C1 (stereo not shown) | 0.11
55 | CN(c1ccccc1)S(=O)(=O)c1cccc(NC(=O)CCCc2c[nH]c3ccccc23)c1 | 0.39
56 | O=C(Nc1cccc(C(F)(F)F)c1)c1cccc(NC(=O)c2cc3c(cc2[N+](=O)[O-])OCCO3)c1 | 0.38
57 | COc1ccc(N(C)S(=O)(=O)c2cccc(C(=O)Nc3ccc(Cl)cc3)c2)cc1 | 0.86
58 | COCC(C)N (stereo not shown) | -0.04
59 | Cc1cc(C=C2C(=O)NC(=S)NC2=O)c(C)n1-c1cccc(C(F)(F)F)c1 | -0.73
60 | COc1ccc(CCn2c(C)cc(C(=O)COC(=O)C34CC5CC(CC(O)(C5)C3)C4)c2C)cc1 | -0.19
61 | O=C(Nc1cccc(S(=O)(=O)N2CCOCC2)c1)C(c1ccccc1)c1ccccc1 | 0.16
62 | CC(NS(=O)(=O)c1cccc(C(=O)OCC(=O)Nc2sccc2C#N)c1)C12CC3CC(CC(C3)C1)C2 (stereo not shown) | 0.37
63 | O=C1/C(=C/c2cnn(-c3ccccc3)c2)Oc2cc(O)ccc21 | 0.99
64 | CC(=O)N1N=C(c2ccccc2)CC1c1ccc(Br)cc1 (stereo not shown) | -0.08
65 | CC(=O)Nc1ccc(NC(=O)c2cccc(S(=O)(=O)N(C)c3ccc(C)cc3)c2)cc1 | -0.04
66 | CN(c1ccccc1)S(=O)(=O)c1cccc(NCC(=O)Nc2ccc(Br)cc2)c1 | -0.01

Row | SMILES | TSA(with NAD+) / Primary screening (TSA) / delta Tm (K)
67 | CN(c1ccccc1)S(=O)(=O)c1cccc(NC(=O)CCc2c[nH]c3ccccc23)c1 | 0.32
68 | CCOc1ccc(NC(=O)CN(C)Cc2ccc(C(=O)Nc3ccccc3)cc2)cc1OCC | -0.02
69 | Cc1ccccc1-c1nnn(Cc2cc(=O)oc3c(C)c(C)ccc23)n1 | -0.18
70 | COc1ccc(NC(=O)c2ccc(NC(=O)c3cnoc3C)cc2)cc1OCc1cccnc1 | 0.05
71 | O=C(CN1CCCC2(CC=CCC2)C1)N1CCc2[nH]c3ccccc3c2C1 (stereo not shown) | 0.06
72 | O=C(CN1CCc2ccccc21)Nc1cnc2ccccc2c1 | -0.13
73 | CCCCCCCCNC(=O)/C(C#N)=C/c1c[nH]c2ccccc12 | 0.43
74 | COc1ccc(N(C)S(=O)(=O)c2cccc(C(=O)Nc3ccc4ccccc4c3)c2)cc1 | 0.65
75 | CCCn1c(NC(=O)c2ccc3c(c2)CCC(=O)N3)nc2ccccc21 | 0.15
76 | Cc1ccc(NC(=O)COC(=O)c2ccc(-n3nnc4ccccc43)c([N+](=O)[O-])c2)cc1C | 0.35
77 | Cc1ccc(S(=O)(=O)N2CCCCC2)cc1NC(=O)COC(=O)c1ccccc1SCC(=O)N1CCCC1 | -0.01
78 | O=C1/C(=C/c2ccccc2)Oc2cc(O)ccc21 | -0.06
79 | Cc1ccc(C23CC4CC(CC(C(=O)OCC(=O)Nc5ccc(S(N)(=O)=O)cc5)(C4)C2)C3)cc1 | 0.29
80 | CCCOC(=O)c1ccc(NC(=O)c2cccc(S(=O)(=O)N(C)c3ccc(OC)cc3)c2)cc1 | 0.29
81 | Cc1cc(C=C2C(=O)NC(=S)NC2=O)c(C)n1-c1ccc(F)cc1 | -0.48
82 | COc1cc(/C=N/NC(=O)c2cc3c(s2)CCCC3)ccc1OCC(=O)Nc1ccc(C)cc1 | 0.52
83 | CC(=O)Nc1ccc(NCc2nnc3n(C)c(=O)c4ccccc4n23)cc1 | -0.12
84 | Cc1cccc(NS(=O)(=O)c2cccc(C(=O)OCC(=O)NC(=O)NC34CC5CC(CC(C5)C3)C4)c2)c1 | 0.46
85 | O=C(Nc1ccc(Oc2ncccn2)cc1)c1ccc(S(=O)(=O)Nc2ccc(F)cc2)cc1 | 0.06
